# Test results: PubChem BioAssay AID1220 (Sanford-Burnham Center for Chemical Genomics, 2008)
# The campaign covered roughly 190,000 compounds. About 1,300 (0.68%) were called active. Cut-off read from the data, not from the text of the source: active = inhibition above about 50%; inactive = the rest. This excerpt belongs to a sample that is enriched for actives.
# Target: Mannose-6-phosphate isomerase (Homo sapiens) (UniProt P34949)
# Assay: human PMI inhibitors, high substrate, primary screen, biochemical, fluorescence intensity, high mannose 6-phosphate (AID 1220)
# Conditions: recombinant PMI enzyme, coupled fluorescence intensity; at 20 µM; active compounds read high
# Chain of Mannose-6-phosphate isomerase (Homo sapiens) (P34949 whole entry, looked up): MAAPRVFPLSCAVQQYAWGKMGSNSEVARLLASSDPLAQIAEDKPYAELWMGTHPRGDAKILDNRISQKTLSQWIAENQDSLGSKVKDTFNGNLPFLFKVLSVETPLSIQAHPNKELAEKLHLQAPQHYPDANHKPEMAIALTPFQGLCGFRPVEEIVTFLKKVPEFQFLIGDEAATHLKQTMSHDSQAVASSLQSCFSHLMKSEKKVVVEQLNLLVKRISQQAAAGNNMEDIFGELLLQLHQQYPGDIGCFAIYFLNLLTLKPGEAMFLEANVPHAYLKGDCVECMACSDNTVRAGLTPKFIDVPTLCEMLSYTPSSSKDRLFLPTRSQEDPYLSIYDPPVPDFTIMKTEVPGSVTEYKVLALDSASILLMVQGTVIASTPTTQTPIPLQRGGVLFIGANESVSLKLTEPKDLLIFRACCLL
row,SMILES,inhibition
1,COc1cc(CN2CCNC(=O)C2CC(=O)N2CCCCO2)cc(OC)c1 (stereo not drawn),52% (active)
2,COc1ccccc1CNc1nc2nc3c(c(=O)n2[nH]1)CCC3,4.2% (inactive)
3,CSc1ccc(C#N)cc1NC(=O)c1ccccc1C,-2.5% (inactive)
4,O=C(O)c1ccc(NS(=O)(=O)c2ccc3c(c2)C(=O)c2ccccc2C3=O)cc1,2.7% (inactive)
5,Cc1cccc(OCCOc2ccccc2C=C(C#N)C#N)c1,11% (inactive)
6,CCOc1cc(N2CCOCC2)c(OCC)cc1NC(=O)c1ccc(NC(C)=O)cc1,26.1% (inactive)
7,COc1ccc(Br)cc1C1CC(=O)N2CN(C)CSC2=C1C#N (stereo not drawn),51.8% (active)
8,O=C(NCc1ccccc1)C1=C[C@@H](c2ccc(C(F)(F)F)cc2)C[C@@H](OCc2ccc(CO)cc2)O1,50.2% (active)
9,CC(=O)NCC(=O)N(C)C(C(=O)Nc1ccc2c(c1)OCCO2)c1ccc(C)cc1 (stereo not drawn),5.2% (inactive)
10,Cc1cc(N=Cc2cc(Br)ccc2O)no1,-9.4% (inactive)
11,O=C1CC(N2CCN(c3ccc(F)cc3)CC2)C(=O)N1c1ccc2c(c1)OCO2 (stereo not drawn),24.1% (inactive)
12,Cc1ccc2nc(N3CCN(c4ccccc4)CC3)c(C=O)c(=O)n2c1,50.4% (active)
13,O=C(CSc1n[nH]c(-c2cccs2)n1)NCc1cccs1,0.2% (inactive)
14,CC(=O)Nc1cc(Cl)ccc1OS(=O)(=O)c1ccc(C)cc1,6.5% (inactive)
15,O=C1CSC(c2cccc(Cl)c2Cl)N1c1ccccn1 (stereo not drawn),12.3% (inactive)
16,CC[n+]1ccc(C)c2cc(P(=O)(c3ccccc3)c3ccccc3)ccc21,18.4% (inactive)
17,CC(C)(C)NCC(=O)N/N=C/c1ccc(OCc2ccccc2)cc1,-4.4% (inactive)
18,COc1ccc(C2SCC(=O)N2c2c(C)n(C)n(-c3ccccc3)c2=O)cc1OC (stereo not drawn),-1.7% (inactive)
19,COc1ccc2c(c1)-c1nc(NC(=O)c3ccco3)sc1CC2,32.9% (inactive)
20,Cc1cccc(C)c1-n1cccc1/C=C1\SC(=S)N(c2cccc(C(=O)O)c2)C1=O,3% (inactive)
21,Cc1ccc(C2N(C)c3ccccc3-c3nc4ccccc4n32)o1 (stereo not drawn),3.8% (inactive)

row,SMILES,inhibition
1,Cc1cc(F)ccc1N1CCC(N2CCN(CCC(C)C)C(CCO)C2)CC1 (stereo not drawn),4.2% (inactive)
2,Oc1ccc(/C=N/NC(=S)NCCN2CCOCC2)c(O)c1,-21.6% (inactive)
3,CC(Sc1nnc(NC2CCCCC2)s1)C(=O)Nc1ccc2c(c1)C(=O)c1ccccc1C2=O (stereo not drawn),-14.7% (inactive)
4,CC(C)C(=O)NC(c1ccco1)c1c(O)ccc2ccccc12 (stereo not drawn),56.9% (active)
5,O=C(Nc1ccc(NC(=O)c2cccs2)cc1)c1cccnc1,-2.7% (inactive)
6,CS(=O)(=O)N1CCN(Cc2ccc([N+](=O)[O-])cc2)CC1,11.9% (inactive)
7,CCCCNC(=O)c1onc(CSc2cc(C)cc(C)c2)c1C(=O)O,-4% (inactive)
8,O=C(NCCC1=CCCCC1)C(=O)NCC(c1ccco1)N1CCN(c2ccc(F)cc2)CC1 (stereo not drawn),2.7% (inactive)
9,O=C(Cn1c(NCCCO)nc2ccccc21)c1cccc(Br)c1,4.9% (inactive)
10,C=CCC1(O)C(=O)N2C(=C1C(=O)N1CCOCC1)c1ccccc1CC2(C)C (stereo not drawn),-1.7% (inactive)
11,CC[n+]1ccc(C[n+]2ccccc2)c2ccccc21,97.1% (active)
12,Cc1nc2ccccc2c(=O)n1/N=C/c1c(O)ccc2ccccc12,17.6% (inactive)
13,COc1ccc(OC)c2c1CCC2=O,-2.6% (inactive)
14,COc1cc(CN2CCC(C(=O)NC3CCCC3)CC2)ccc1O,3.5% (inactive)
15,OCc1nc2ccccc2n1CCCOc1ccccc1,-6.4% (inactive)
16,O=C(c1ccccc1)c1c2c(cc3sc4ccccc4[n+]13)-c1cccc3cccc-2c13,51.7% (active)
17,Cc1c(Cc2ccccc2)c(=O)oc2c(CN(C)C)c(O)c(Cl)cc12,7.5% (inactive)
18,O=C(C1=C[C@@H](c2coc3ccccc3c2=O)C[C@@H](OCc2ccc(CO)cc2)O1)N1CCOCC1,-6.8% (inactive)
19,N#Cc1c2c(c(NCc3ccco3)n3c1nc1ccccc13)CCC2,50.2% (active)
20,CC(C)Nc1nc(NC(C)C)nc(C(=O)OCCO)n1,-5.1% (inactive)
21,Oc1cc2c(cc1C(c1ccc(Cl)c(Cl)c1)N1CCCC1)OCO2 (stereo not drawn),59.9% (active)

row,SMILES,inhibition
1,Cc1cc(Nc2c(C#N)c(N)nn2C)ccc1F,0.7% (inactive)
2,CCN(CC)c1cc(C)c2cc(NC(=O)c3ccc(Br)o3)ccc2n1,70.4% (active)
3,Cc1ccc(N/N=C/c2c(C)c(C#N)c(=O)n(C)c2O)cc1C,23.3% (inactive)
4,N#CCCn1c(C2CCCCC2)nc2ccccc21,-2.5% (inactive)
5,COc1ccc(C(=O)c2ccc(OC)c3cccc(O)c23)cc1OC,14.7% (inactive)
6,O=C(O)c1cc(-c2ccc(/C=C3/SC(=S)N(Cc4ccccc4)C3=O)o2)ccc1Cl,-34.8% (inactive)
7,CCOC(=O)c1c(N)c(C#N)cn1-c1ccccc1,10% (inactive)
8,C=CCNC(=O)c1ccc2c(c1)nnn2C,3.7% (inactive)
9,Cc1noc(C)c1COC(=O)CNC(=O)c1cccc(F)c1,-11.8% (inactive)
10,O=C(Cn1c2c(sc1=O)C1c3ccccc3OCC1CS2)Nc1ccc(Cl)cc1 (stereo not drawn),8.7% (inactive)
11,c1ccc(-n2cccc2CNC2CCCCC2)cc1,-4.6% (inactive)
12,COc1ccc(NC(=S)Nc2ccccc2)cn1,8.5% (inactive)
13,CC(C)CN(C(=O)CN1CCN(c2ccc(O)cc2)CC1)c1c(N)n(CC(C)C)c(=O)[nH]c1=O,52.3% (active)
14,CCn1c(SCC(=O)N/N=C/C=C/c2ccco2)nnc1-c1ccc(OC)cc1,52.6% (active)
15,Cc1cc2c(nn1)CCC/C2=N\O,4% (inactive)
16,COC(=O)c1ccc(NC(=S)NC(=O)c2c(Cl)cnn2C)cc1,-3.2% (inactive)
17,O=C(c1cccc(Br)c1)N1CCN(S(=O)(=O)N2CCOCC2)CC1,-0.4% (inactive)
18,Cc1cc(O)ccc1N/C=C1\CCCC1=O,54.1% (active)
19,CCC(=O)c1ccc(OCC(O)CN2CCOCC2)cc1 (stereo not drawn),6.8% (inactive)
20,CCCC1(C)NC(=O)c2ccccc2O1 (stereo not drawn),7.5% (inactive)
21,O=[N+]([O-])c1ccc(Cl)cc1Sc1ccccn1,2.7% (inactive)
